The list shows a part of the results. A number with no mark means an inactive call. How the calls were made is not given here.
Target: Lethal factor (Bacillus anthracis) (UniProt P15917)
Assay: anthrax lethal factor cleavage blockers – biochemical, multiplex microsphere, cherry pick 1, confirmation (AID 602142)
Conditions: multiplex microsphere protease cleavage assay, LF; at 10 µM; active compounds read high

Sequence of Lethal factor (Bacillus anthracis) (P15917 whole entry, looked up): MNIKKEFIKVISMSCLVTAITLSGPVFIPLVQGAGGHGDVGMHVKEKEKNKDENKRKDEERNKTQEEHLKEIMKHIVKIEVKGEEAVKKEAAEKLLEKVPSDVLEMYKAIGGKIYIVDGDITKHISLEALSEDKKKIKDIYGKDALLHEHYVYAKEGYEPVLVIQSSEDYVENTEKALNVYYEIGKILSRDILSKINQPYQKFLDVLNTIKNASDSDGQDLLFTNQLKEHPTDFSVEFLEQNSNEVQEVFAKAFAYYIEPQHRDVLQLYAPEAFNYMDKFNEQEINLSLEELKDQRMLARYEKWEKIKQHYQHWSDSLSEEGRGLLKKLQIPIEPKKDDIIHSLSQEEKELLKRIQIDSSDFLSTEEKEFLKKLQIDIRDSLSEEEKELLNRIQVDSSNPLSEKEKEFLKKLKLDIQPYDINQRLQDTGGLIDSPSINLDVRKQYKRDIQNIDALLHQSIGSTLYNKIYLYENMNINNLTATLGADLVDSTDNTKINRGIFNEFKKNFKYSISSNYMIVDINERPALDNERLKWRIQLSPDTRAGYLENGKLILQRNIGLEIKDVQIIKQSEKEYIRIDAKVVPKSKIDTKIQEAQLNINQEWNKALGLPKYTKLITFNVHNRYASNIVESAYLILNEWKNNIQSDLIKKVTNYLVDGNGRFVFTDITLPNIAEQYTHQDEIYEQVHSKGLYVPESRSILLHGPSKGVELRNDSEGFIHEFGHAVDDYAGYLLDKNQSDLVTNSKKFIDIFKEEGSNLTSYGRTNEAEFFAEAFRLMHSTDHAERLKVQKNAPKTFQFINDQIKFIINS

| SMILES | inhibition |
| --- | --- |
| CN1CCN(c2ccc(NC(=O)c3ccccc3)cc2)CC1 | 4.8% |
| CCN1CCN(C(C(=O)NC2CCCC2)c2cc3c(cc2[N+](=O)[O-])OCO3)CC1 (stereo unspecified) | 1.5% |
| CC(=O)c1cccc(NC(=O)N2CCCC2C(=O)NCCc2ccccc2)c1 (stereo unspecified) | 4.9% |
| O=C(O)c1cc(S(=O)(=O)NC2CCCc3ccccc32)ccc1O (stereo unspecified) | 1.4% |
| CC1CCN(C(=O)c2ccc(S(=O)(=O)Cc3cc(F)ccc3F)c([N+](=O)[O-])c2)CC1 | 1.6% |
| CN(C(=O)c1ccccn1)c1nnc(-c2ccccn2)s1 | -4.3% |
| COc1cc2cc(CN(CCN3CCCC3)C(=O)Nc3ccccc3Cl)c(=O)[nH]c2cc1OC | -0.1% |
| Cc1cccc2cc3c(N)c(C(=O)N4CCCc5ccccc54)sc3nc12 | 13.6% |
| Nc1ccccc1Sc1cc(Cl)nnc1Cl | -3.5% |
| COc1ccc(C(=O)Nc2nc(-c3ccc(OC)cc3)c(-c3ccc([N+](=O)[O-])cc3)s2)cc1 | 15.9% |
| CC(=O)Nc1ccc(Oc2ccc3c(c2)C(=O)NC3=O)cc1 | 0.6% |
| O=C(CN1CCCCCC1)Nc1c(Cl)cc(Cl)cc1Cl | 2.3% |
| Cc1ccc(C(=O)COc2cccc(NC(=O)c3ccco3)c2)cc1 | -1.8% |
| COc1cc(C(=O)NCc2ccc3c(c2)cc(C)n3C)cc(OC)c1OC | -4% |
| COc1ccccc1CNC(=O)C1Cc2ccccc2C(=O)O1 (stereo unspecified) | 1.5% |
| COc1ccc(NS(=O)(=O)c2cc(C(=O)Nc3ccccc3C(=O)O)ccc2C)cc1 | -2.7% |

Reference: PubChem BioAssay AID602142 (NMMLSC, 2011)
